From PubChem BioAssay AID1578 (Sanford-Burnham Center for Chemical Genomics, 2009)
About 3,000 (1%) of roughly 290,000 compounds were called active. For the sample, actives were picked, then their nearest neighbours and some compounds at random. A number with no mark means an inactive call. Cut-off read from the data, not from the text of the source: active = inhibition mostly above about 36% (no sharp cut-off); inactive = mostly below about 34%.

Test: inhibition of NOD1-driven NF-kB reporter – cell-based, luminescence, uHTS, primary screen (AID 1578);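 note: HEK-293T reporter cells stimulated with the NOD1 agonist gamma-tri-DAP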
Details: NOD1-driven NF-kB luciferase reporter cells, at 4 µM, active compounds read high

Compound	inhibition
COc1ccc(C)cc1NS(=O)(=O)c1ccc(-c2cnc(C3CC3)o2)cc1	25.1%
CN1C=CC=C/C1=C1\SC(=S)N(N)C1=O	-40.2%
Cc1cc(/C=c2/sc3nc4ccccc4n3c2=O)c(C)n1-c1ccccn1	74.4% (active)
O=C1C=C(NC2=CC3OC(c4ccccc4)OCC3OC2=O)CCC1 (stereo not drawn)	-24.3%
COCc1nnc(NC(=O)C2CCN(C(=O)c3ccco3)CC2)s1	-4%
CC1CC(=O)C2=C(C1)Nc1ccccc1N=C2 (stereo not drawn)	11.1%
COc1ccc(C=O)cc1Cn1ccnc1C	62.6% (active)
O=C(NC(=S)Nc1cccc2[nH]ncc12)c1ccccc1	68.4% (active)
O=C(CSCC(=O)Nc1ccccc1)N/N=C/c1c(O)ccc2ccccc12	86.4% (active)
COC(=O)c1c(C)noc1-c1ccc(Cl)cc1	-8.4%
CC(C)[N+]1=C2C=CC=CC=C2SC12C([N+](=O)[O-])=CC(=[N+]([O-])[O-])C=C2[N+](=O)[O-] (stereo not drawn)	-8.1%
CC(=O)Oc1c(I)cc(I)cc1C(=O)Nc1ccc(Cl)cc1	85.8% (active)
O=C(NNC(=S)Nc1ccc(Cl)cc1)c1ccccc1OC(F)F	-11.7%
O=C(c1cccc2c1-c1ccccc1/C2=N/O)N1CCCCC1	66.9% (active)
CC(=O)NCc1ccc(C(=O)CCl)s1	88.3% (active)
CC1/C(=N/O)CC(c2ccco2)NC1c1ccco1 (stereo not drawn)	-0.7%
COc1ccc(-n2nc3c(c2NC(=O)CCCl)CSC3)cc1	1.9%
O=C(OCc1ccccc1)c1cccnc1Cl	-18.1%
CC12C(=O)N(c3ccccn3)C(=O)C1C1C=CC2C1 (stereo not drawn)	15.9%
COc1ccc(O)c(C2(O)C(=O)c3ccccc3C2=O)c1	0.1%
COc1cccc(CN(C)c2nc(-c3cccs3)nc3ccccc23)c1	7.9%
CC(C)c1ccc(Nc2nc(Cl)nc(Cl)n2)cc1	-33%
CN1C(=O)C(C)(C)c2cc(S(=O)(=O)N(C)Cc3ccccc3)ccc21	-4.1%
CCc1ccc(N(CC(=O)NC2CCCCC2)S(=O)(=O)c2c(C)noc2C)cc1	-14.8%

Compound	inhibition
CCn1c2ccccc2c2cc(/C=N/NC(=O)c3ccccc3)ccc21	41.4%
CCN(CC)S(=O)(=O)c1ccc(NS(=O)(=O)c2ccc(F)cc2)cc1	9.7%
O=C(CCS(=O)(=O)c1cc2c(cc1Cl)NC(=O)CO2)NCc1ccc(F)cc1	-25.6%
Cc1nn(C(=O)c2ccco2)c(C)c1Sc1ccc([N+](=O)[O-])cc1	-7.1%
COc1ccc(C(=O)C2CCCN(Cc3cc(Cl)ccc3O)C2)c(OC)c1 (stereo not drawn)	-3.1%
N#C/C(=C/c1ccc(Sc2nc3ccccc3[nH]2)o1)c1cccc(F)c1	76.3% (active)
Cc1nc2ccccn2c1C(=O)N=Nc1c(O)n(CCC(C)C)c2ccccc12	92% (active)
Cc1ccc(/C=C/C(=O)c2c(C)nc3ccccn23)cc1	-11.3%
N/C(=N/S(=O)(=O)c1ccccc1)c1cccc([N+](=O)[O-])c1	2%
CC(=O)Nc1ccc(NC(=O)c2nc(S(=O)(=O)Cc3cccc(C)c3)ncc2Cl)cc1	8.3%
COc1ccccc1N(C(C)=O)c1nc(C)cc(C)c1C#N	-33.1%
c1csc(-c2ccc(N3CCOCC3)nn2)c1	-11.8%
CCOC(=O)Cn1c(C)c(Br)c(COC)c(C#N)c1=O	-13.2%
Cc1ccc(O)c(NC(=O)CSc2ccc(Cl)cc2)c1	17%
COc1cccc(/C=N/N(C)C2=NS(=O)(=O)c3ccccc32)c1O	-15.4%
COc1ccc(/C=N/NC(=O)c2cc(C(C)(C)C)[nH]n2)cc1COc1ccc(F)cc1F	44.1% (active)
CCOc1ccccc1NC(=O)CSc1nc2c(c(=O)n1C)SC(C)C2 (stereo not drawn)	-16.7%
Cc1sc2ncnc(N3CCN(Cc4ccccc4)CC3)c2c1-c1ccccc1	43.2%
O=C(NNC1=C(C(=O)C(F)(F)F)CCC1)c1ccc(Cl)cc1	19.2%
CC(=O)OC(C(=O)NC1CCCCC1)c1ccccc1F (stereo not drawn)	-33.2%
O=C(Nc1cccc(Cl)c1)N(Cc1nc2ccccc2c(=O)[nH]1)Cc1cccs1	-26.5%
CN(C)CCNC(=O)/C(=C/c1ccc(-c2cccc(Cl)c2)o1)NC(=O)c1ccccc1	112% (active)
CCOC(=O)c1ccc(N=c2sc(C(=O)OC)cc(=O)n2Cc2ccc3c(c2)OCO3)cc1	22.1%
N#Cc1c(NC(=O)c2ccccc2Cl)n(Cc2ccccc2)c2nc3ccccc3nc12	83.5% (active)

Compound	inhibition
CC1CC(C)CN(Cc2nc(N)nc(Nc3ccc4ccccc4c3)n2)C1 (stereo not drawn)	-11.4%
N/C(=N\OCc1ccc([N+](=O)[O-])cc1)c1ccccn1	88.4% (active)
CC(=O)Nc1ccc(S(=O)(=O)NCc2nc(-c3ccccc3)no2)cc1	-7.6%
CCCN(Cc1cc2cc(C)ccc2[nH]c1=O)S(C)(=O)=O	-18%
O=C(NCc1cccnc1)c1ccc(-c2ccccc2[N+](=O)[O-])o1	-24.4%
O=[N+]([O-])c1ccc(NCc2ccc3c(c2)OCO3)cc1	88.5% (active)
Cc1ccc(CN2CCNC(=O)C2CC(=O)NCCCn2cccn2)o1 (stereo not drawn)	-26.6%
CC(=O)Nc1ncnc2c1c(-c1ccc(Cl)cc1)nn2C(C)(C)C	39.6%
O=C(Nc1ccc(N2CCN(C(=O)c3ccccc3)CC2)cc1)c1ccc2c(c1)OCCO2	31.2%
Cc1ccc(Cn2nnc3c(=O)n(Cc4cccc(C)c4)cnc32)cc1	3.6%
O=C(c1ccc(Sc2cccc(Cl)c2)c([N+](=O)[O-])c1)N1CCN(c2ccccn2)CC1	-34.4%
CC1OC2(C)OC(=N)C1(C#N)C(C#N)(C#N)C2c1ccccc1 (stereo not drawn)	-6.3%
Cc1[nH]c(=S)c(C#N)c(-c2ccco2)c1C(=O)N(C)C	-29.8%
O=C(Nc1cccc([N+](=O)[O-])c1)C12CC3CC(C1)CC(n1cnc([N+](=O)[O-])n1)(C3)C2	92.1% (active)
Cc1cccc(-n2ncc3c2CCCC3NC(=O)c2ccc[n+]([O-])c2)c1C (stereo not drawn)	-3.9%
COCCn1c(Cc2ccccc2)nnc1SCC(=O)Nc1cc(C)on1	-22.5%
CSc1ccc(OC2CCCCC2NS(=O)(=O)c2ccccc2)cc1 (stereo not drawn)	-17%
Cc1ccc(Cn2nc(C)c(NC(=O)CCCn3nc([N+](=O)[O-])c(Cl)c3C)c2C)cc1	-25.5%
COc1ccc(/C(N)=N/OC(=O)c2cccs2)cc1OC	-61.8%
Cc1nnc(NC(=O)c2c(-c3ccccc3)noc2C)s1	-0.4%
c1ccc(OCc2nnc3sc(C4COc5ccccc5O4)nn23)cc1 (stereo not drawn)	1.5%
CN(Cc1ccccc1)S(=O)(=O)c1nnc(NC(=O)c2ccccc2)s1	1.1%
COc1cccc2cc(C(=O)C3=C(O)C(=O)N(CCN4CCOCC4)C3c3ccc(C(C)(C)C)cc3)oc12 (stereo not drawn)	-11.6%
OCCSc1nc(N2CCOCC2)nc(N2CCOCC2)n1	-22.8%

Compound	inhibition
O=[N+]([O-])c1ccc(C2Nc3cccc4cccc(c34)N2)cc1	25.1%
CCn1c(C)nc2cc(-c3nc4n(n3)Cc3ccccc3-4)ccc21	94% (active)
CCOC(=O)c1c(NC(=O)N/N=C/c2ccc(O)c(OC)c2)sc(C(C)=O)c1C	53.1% (active)
O=C(Nc1ccc(C(=O)N2CCCC2)cc1)c1ccc(F)cc1Cl	-14%
COc1ccc(NCCC(O)c2ccc(Cl)cc2)cc1 (stereo not drawn)	-11.5%
CCOc1ccc(C2NCCc3cc(OC)c(OC)cc32)cc1OC (stereo not drawn)	83.1% (active)
CN(C)c1oc(/C=C/c2cccs2)nc1S(=O)(=O)c1ccccc1	32.1%
CCCCc1ccc(NC(=O)C(=O)NCCN2CCN(C(=O)c3ccc([N+](=O)[O-])cc3)CC2)cc1	0.1%
CCc1nc2ccccc2c(C(=O)OCC(=O)Nc2ccc(S(=O)(=O)N3CCOCC3)cc2)c1C	-22%
CN(C)CCN(C(=O)c1cccc2ccccc12)c1nc2cc3c(cc2s1)OCO3	17.7%
COc1cc(C(=O)Nc2sc3c(c2C(=O)O)CCC3)cc(OC)c1OC	7.5%
Cc1[nH]c2ccccc2c1C(=O)C(=O)N(C)C1CCCCC1	-23.5%
C=CCNC(=S)N1CCC(C(=O)c2ccc(F)cc2)CC1	-20.4%
c1ccc(CCSc2ncnc3nc[nH]c23)cc1	-1.6%
Cc1cc(C)c(C#N)c(SCc2cc3c(cc2Cl)OCO3)n1	26.9%
O=C(Nc1nncs1)c1cccc(S(=O)(=O)N2CCc3ccccc32)c1	-12.7%
CCOc1cc2[nH]c(=O)n(CCCN3CCCC3=O)c(=O)c2cc1OCC	0.4%
O=C(NNC(=S)Nc1ccccc1)c1ccccc1[N+](=O)[O-]	-34.4%
Cc1cc(C)cc(Oc2ccc(N)cc2)c1	-28.1%
CCCCN(C)CCNC(=O)c1cc2c(=O)[nH]c3ccccc3c2n1C	-7.1%
COc1ccc(CNC(=O)CCSCc2ccc(C)cc2)cc1	-7.5%
